Measured values as given in PubChem BioAssay AID1159580 (chemical genetic matrix, 2015).
Values joined by “and” are separate entries in the source; they are usually repeats but may differ in a detail not shown here. Equal entries are not always repeated. Out of some 5,500 compounds screened, about 2,000 (36%) were called active. Inconclusive results (about 18%) are left out. No stated cut-off is given here; in the data, active means normalized growth mostly below about 0.91 (no sharp cut-off); inconclusive means no clear call, values can overlap the other calls; inactive means mostly above about 0.92. This is one part of the list.

Assay: chemical genetic growth profiling, strain panel (AID 1159580);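 further: tested at 20 µM; growth read once vehicle control cultures reached saturation at 30 °C; 1 = growth at the plate median or of vehicle wells; lower values mean less growth of the strain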
Conditions: S. cerevisiae deletion strains, growth OD

Measured: normalized growth

CNC1(C)C2CCC(C2)C1(C)C (stereo unspecified)
inactive: locus YAL013W, strain DEP1, hits give low values 0.982 | locus YAL021C, strain ccr4, hits give low values 0.97 | locus YAL026C, strain drs2, hits give low values 1 | locus YAL030W, strain snc1, hits give low values 1 | locus YAL040C, strain CLN3, hits give low values 1 | locus YBL061C, strain skt5, hits give low values 0.998 | locus YBR009C, strain hhf1, hits give low values 0.993 | locus YBR021W, strain FUR4, hits give low values 1.03 | locus YBR023C, strain chs3, hits give low values 0.981 | locus YBR171W, strain sec66, hits give low values 0.986 | locus YBR229C, strain ROT2, hits give low values 0.961 | locus YBR231C, strain swc5, hits give low values 0.982 | locus YBR279W, strain paf1, hits give low values 0.986 | locus YCL011C, strain gbp2, hits give low values 0.996 | locus YCL016C, strain dcc1, hits give low values 0.977 | locus YCL029C, strain bik1, hits give low values 0.991 | locus YCL061C, strain MRC1 (second series), hits give low values 0.999 | locus YCL061C, strain MRC1, hits give low values 0.989 | locus YCL069W, strain vba3, hits give low values 0.997 | locus YCR088W, strain abp1, hits give low values 0.994 | locus YDL005C, strain med2, hits give low values 0.992 | locus YDL035C, strain GPR1, hits give low values 0.993 | locus YDL040C, strain nat1, hits give low values 0.997 | locus YDL074C, strain BRE1, hits give low values 0.957 | locus YDL101C, strain DUN1, hits give low values 0.969 | locus YDL134C, strain PPH21, hits give low values 0.989 | locus YDL185W, strain tfp1, hits give low values 0.968 | locus YDL192W, strain arf1, hits give low values 0.996 | locus YDR001C, strain nth1, hits give low values 0.996 | locus YDR069C, strain doa4, hits give low values 1.02 | locus YDR101C, strain arx1, hits give low values 1.01 | locus YDR137W, strain rgp1, hits give low values 0.987 | locus YDR150W, strain NUM1, hits give low values 0.977 | locus YDR159W, strain sac3, hits give low values 0.994 | locus YDR162C, strain NBP2, hits give low values 0.913 | locus YDR195W, strain ref2 1 | locus YDR297W, strain sur2, hits give low values 0.993 | locus YDR318W, strain mcm21, hits give low values 1.03 | locus YDR334W, strain swr1, hits give low values 1 | locus YDR335W, strain msn5, hits give low values 0.999 | locus YDR363W, strain ESC2, hits give low values 0.993 | locus YDR388W, hits give low values 1.01 | locus YDR392W, strain spt3, hits give low values 0.93 | locus YDR502C, strain sam2, hits give low values 0.984 | locus YEL003W, strain gim4, hits give low values 1 | locus YEL037C, strain rad23, hits give low values 0.995 | locus YEL061C, strain CIN8 (second series), hits give low values 1 | locus YEL061C, strain CIN8, hits give low values 0.982 | locus YER002W, strain NOP16, hits give low values 1 | locus YER015W, strain faa2, hits give low values 1 | locus YER016W, strain bim1, hits give low values 0.997 | locus YER110C, hits give low values 0.993 | locus YER111C, strain swi4, hits give low values 1 | locus YER155C, strain BEM2 (second series), hits give low values 0.995 | locus YER155C, strain BEM2, hits give low values 0.987 | locus YER167W, strain BCK2, hits give low values 1 | locus YFR010W, strain ubp6, hits give low values 0.993 | locus YGL078C, strain dbp3, hits give low values 0.992 | locus YGL086W, strain mad1, hits give low values 1.01 | locus YGL167C, strain pmr1, hits give low values 0.993 | locus YGL173C, strain kem1, hits give low values 0.995 | locus YGL227W, strain vid30, hits give low values 0.987 | locus YGL240W, strain doc1, hits give low values 0.985 | locus YGL248W, strain PDE1, hits give low values 0.982 | locus YGL253W, strain hxk2, hits give low values 1 | locus YGR078C, strain PAC10, hits give low values 0.978 | locus YGR135W, strain pre9, hits give low values 0.96 | locus YGR229C, strain SMI1, hits give low values 0.987 | locus YGR252W, strain gcn5, hits give low values 1.08 | locus YHR013C, strain ard1, hits give low values 0.982 | locus YHR027C, strain rpn1, hits give low values 0.999 | locus YHR030C, strain SLT2, hits give low values 0.996 and 0.974 | locus YHR079C, strain IRE1 (second series), hits give low values 0.998 | locus YHR079C, strain IRE1, hits give low values 0.941 | locus YHR094C, strain hxt1, hits give low values 0.999 | locus YHR129C, strain ARP1, hits give low values 0.99 | locus YHR142W, strain chs7, hits give low values 0.974 | locus YHR200W, strain rpn10, hits give low values 1 | locus YIL066C, strain RNR3, hits give low values 0.989 | locus YIL073C, strain SPO22, hits give low values 1.04 | locus YIL125W, strain kgd1, hits give low values 0.989 | locus YIR030C, strain dcg1, hits give low values 0.991 | locus YJL092W, strain hpr5, hits give low values 0.991 | locus YJL095W, strain BCK1 (second series), hits give low values 0.996 | locus YJL095W, strain BCK1, hits give low values 0.996 and 0.958 | locus YJL115W, strain asf1, hits give low values 0.993 | locus YJL129C, strain trk1, hits give low values 0.976 | locus YJL134W, strain LCB3, hits give low values 0.988 | locus YJL154C, strain vps35, hits give low values 0.994 | locus YJL164C, strain tpk1, hits give low values 0.985 | locus YJL166W, strain qcr8, hits give low values 0.991 | locus YJL168C, strain set2, hits give low values 0.993 | locus YJL187C, strain SWE1 (second series), hits give low values 0.967 | locus YJL187C, strain SWE1, hits give low values 0.995 | locus YJR043C, strain POL32, hits give low values 1.02 | locus YJR066W, strain TOR1, hits give low values 0.981
